# In the library only some 0.33% were active in any assay of this set; here they are far more common.
# ASM inhibitor = Inhibitors of Secretory Acid Sphingomyelinase (S-ASM): qHTS | Potency, µM (highest dose often 57.5 µM), for inactives: top-dose activity change, negative = inhibition, hits mostly inhibitors | placental ASM, HMU-PC fluorogenic substrate, 60 min | Sphingomyelin phosphodiesterase (Homo sapiens), P17405 | 340,000 tested, 0.006% active; further: potency means the concentration at half of the fitted maximal effect
#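 Human placenta-derived ASM enzyme was preincubated with compound for 10 minutes at room temperature, then given fluorogenic substrate HMU-PC0 (9 uM final) for 60 minutes at 37 °C; a pH 10 stop preceded fluorescence reading at Ex 386/Em 447 nm.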
# PKM2 act = qHTS Assay for Activators of Human Muscle isoform 2 Pyruvate Kinase; 260,000 tested, 0.34% active; AID 1631, 2009; Pyruvate kinase PKM (Homo sapiens), P14618; purified PKM2, Kinase-Glo ATP luminescence, activation; response scale: 0% is enzyme alone, no compound; Potency, µM (doses to about 57.5 µM), for the others: top-dose activation, actives largely listed as activators; further: potency means the concentration at half of the fitted maximal effect; on the % scale 0 is the no-effect control and ±100 the full control effect; nearly all actives have a fitted effect of over 55% in size
# Target sequence (P14618 whole entry, looked up, canonical isoform): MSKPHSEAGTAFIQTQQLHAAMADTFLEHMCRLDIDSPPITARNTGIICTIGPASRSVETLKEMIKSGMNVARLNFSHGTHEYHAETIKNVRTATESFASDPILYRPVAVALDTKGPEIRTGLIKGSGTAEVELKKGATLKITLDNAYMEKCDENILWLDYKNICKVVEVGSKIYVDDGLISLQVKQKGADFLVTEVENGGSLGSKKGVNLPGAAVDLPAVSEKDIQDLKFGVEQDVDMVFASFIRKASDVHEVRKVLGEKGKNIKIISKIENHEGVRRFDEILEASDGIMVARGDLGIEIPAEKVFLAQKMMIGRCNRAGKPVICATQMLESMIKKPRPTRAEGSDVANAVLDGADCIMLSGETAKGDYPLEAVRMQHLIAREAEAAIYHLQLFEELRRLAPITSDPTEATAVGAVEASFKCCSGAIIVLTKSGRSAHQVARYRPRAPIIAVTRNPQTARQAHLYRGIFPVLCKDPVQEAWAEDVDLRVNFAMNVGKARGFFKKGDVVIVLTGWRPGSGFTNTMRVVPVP
#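 ATP formation by purified human PK-M2, quantified via coupled luciferase luminescence after 1 h at room temperature with 0.1 mM ADP and 0.5 mM PEP final.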
# IL-2 act = qHTS of IL-2 Activators; AID 652025, 2013; IL-2 activation reporter assay, cell-based qHTS; stimulated with anti-CD3/CD4/CD28 beads; in transgenic mouse T cells; activation, % (series mostly up to about 46 µM); 360,000 tested, 0.065% active; in the data active means activation above about 50%; inconclusive means mostly about 30% to 49%; further: 0% is about no effect
#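 Screening format: compound pinned onto unstimulated transgenic mouse T cells, 60 min incubation, then anti-CD3/anti-CD4/anti-CD28 bead stimulation for 18 hours at 37 degrees C, followed by EGFP and DsRed detection.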
# * marks the source's active call; other numbers are inactive results; ? = inconclusive; nt = no result given. Unless noted, the call rests on the fitted dose curve; in most records, active means well fitted curve in the direction sought with a large enough effect; inconclusive means small, poorly fitted or top-dose-only effect, or another doubt; inactive means no such curve, though single readings can be large; an effect the other way counts as inactive or inconclusive.
SMILES,ASM inhibitor,PKM2 act,IL-2 act
COc1ccccc1OCC(=O)N1CCNC1=O,2%,-16%,2
COc1ccc(NC(=O)c2cc(S(=O)(=O)N3CCOCC3)ccc2C)cc1S(=O)(=O)N1CCOCC1,3%,nt,-4
CCCN1CCN(S(=O)(=O)c2ccc3c(c2)OCCO3)CC1,5%,?,1
O=C1CC(c2ccc(OCCCCCOc3ccc(C4CC(=O)NC4=O)cc3)cc2)C(=O)N1 (centres undefined),14%,14µM*,-2
CCN(CC)C(=O)Cn1c(=O)n(C)c2ccccc21,0%,0%,0
CCn1c(SCC(=O)c2ccccc2)nc2c(c1=O)SC(C)C2 (centres undefined),-2%,-11%,-4
O=C1c2ccccc2-c2c1cccc2C(=O)N1CCN(C(=O)c2ccco2)CC1,-1%,16µM*,-1
C/C=C\C=C/C(=O)Nc1cccc(C2=NOC3(C2)C[C@@H](C(N)=O)N(C(=O)COc2ccc(Cl)cc2)C3)c1 (some centres undefined),-6%,16µM*,0
Cn1ccs/c1=N\S(=O)(=O)c1ccc(F)cc1,4%,-20%,0
Cc1nc(Sc2nnnn2C)c2c3c(sc2n1)CCC3,3%,2%,0
COc1cc(C(=S)N2CCN(c3ccccc3Cl)CC2)cc(O)c1O,-11%,3.5µM*,1
COc1cc2c(cc1OC)/C(=C/C(=O)N1CCOCC1)NC(C)(C)C2,7%,25µM*,-3
CC(=O)c1ccc(-n2c(CCC(=O)O)ccc2-c2cccs2)cc1,0%,?,-2
Cc1ccc(-n2c(SCC(=O)NCc3ccco3)nc3sc(C)c(C)c3c2=O)cc1,-2%,1%,0
COc1ccc(CCNC(=O)C(=O)NCC2OCCN2C(=O)c2ccc(Cl)cc2)cc1 (centres undefined),-1%,-3%,-2
C[n+]1ccc2[nH]c3ccccc3c2c1,nt,nt,1
COc1cccc(/C=C/c2ccc3cccc(O)c3n2)c1,1%,nt,-1
OCC[n+]1ccc(/C=C/c2c[nH]c3ccccc23)cc1,-15%,-13%,94*
COc1ccccc1Cn1c(=S)[nH]c2cc(C(=O)N3CCN(c4ccccc4OC)CC3)ccc2c1=O,-3%,nt,1
CC(C)(C)C1CCC(=NNC(=S)Nc2cccnc2)CC1 (centres undefined),0%,-4%,8
O=C(c1ccccc1F)N1CCN(S(=O)(=O)c2ccc3c(c2)OCCO3)CC1,3%,?,-3
CC1(C)CC2C1CCC1(O)CC2(C)CCC1N(O)c1ccc(C(=O)NCCO)cn1 (centres undefined),1%,nt,1
C=CCn1c(SCc2nc3ccccc3c(=O)[nH]2)nc2scc(C3CC3)c2c1=O,0%,3.5µM*,-3
Cc1c(CC(=O)NCC(=O)NCC(=O)O)c(=O)oc2c(C)c3oc4c(c3cc12)CCCC4,198%,nt,-3
CCc1ccc(CCC(=O)Nc2ncc(Cc3ccccc3Cl)s2)o1,4%,14µM*,-2
SMILES,ASM inhibitor,PKM2 act,IL-2 act
O=C(CN(C1CC1)S(=O)(=O)c1ccc(S(=O)(=O)N2CCCCCC2)cc1)Nc1ccccc1,-4%,4%,0
Cc1ccccc1-c1nnn(CC(=O)N2CCN(S(=O)(=O)c3ccc(Cl)cc3)CC2)n1,-7%,?,0
COc1cccc(/C=N/Nc2ccc([N+](=O)[O-])cc2)c1O,19%,nt,-1
COc1ccc(C(=S)N2CCN(c3ccccc3Cl)CC2)cc1OC,-4%,-9%,-3
O=C(/C=C1\C(=O)Nc2ccccc21)/C=C1\C(=O)Nc2ccccc21,-16%,1.4µM*,-2
O=C(c1ccccc1)N1N=C(c2ccccc2)CC1c1ccccc1O (centres undefined),-13%,0%,-3
CSC1=Nc2sc3c(c2C2=NCCN12)CCCC3,nt,-9%,nt
CCC(=O)NC(c1ccc(C)cc1)c1cc([N+](=O)[O-])c2cccnc2c1O (centres undefined),-9%,17%,147*
COC(=O)CSC1=C(C#N)C(c2ccccc2F)CC(=O)N1 (centres undefined),4%,28µM*,1
NS(=O)(=O)c1ccc(-n2cccc2C=O)cc1,0%,-3%,-5
CCOC(=O)c1c(NC(=O)CCc2ccc(CC)o2)sc(C)c1C,-8%,?,-1
CN(c1ccc(C(=O)NCc2ccc3c(c2)OCO3)cc1)S(=O)(=O)c1ccccc1,2%,16µM*,8
COC(=O)c1ccc(-c2noc(CN(C)CCC3CCCCO3)n2)cc1 (centres undefined),-2%,0.2µM*,0
O=S(=O)(Nc1ccc2ccccc2n1)c1ccc2c(c1)CCO2,5%,11µM*,0
COC(=O)CNC(=O)CSc1nc2sccc2c(=O)n1-c1ccccc1,-2%,0%,-2
